“And” between values parts separate entries of the source, which are not always exact repeats. Equal values may be shown once. Results filed as inconclusive are left out. More than one record can exist for a structure, and the calls need not agree. The source made the active and inactive calls. Unless noted, calls follow the shape of the dose curve; as a rule, active = well fitted curve in the direction sought with a large enough effect in the repeat runs; inconclusive = weak or mixed curves; inactive = no such curve, though single readings can be large; an effect the other way counts as inactive or inconclusive.
How the values were obtained:
[1] = qHTS assay to test for compound auto fluorescence at 535 nm (green) in HEK293 cells (AID 720680)
[2] = qHTS assay to test for compound auto fluorescence at 460 nm (blue) in HEK293 cell free culture (AID 720681)
How it was run: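 Test compounds were pinned into cell-free culture medium (DMEM with 10% FBS) and fluorescence was read directly at Ex/Em 405/460 nm. Signals were expressed as fluorescence equivalents of triamterene, with DMSO vehicle as control.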

[3] = qHTS assay to test for compound auto fluorescence at 535 nm (green) in HEK293 cell free culture (AID 720682)
How it was run: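 Read-out: 485/535 nm fluorescence intensity, calibrated against fluorescein. Medium only (DMEM + 10% FBS, no cells); test compound or DMSO vehicle added by pintool before plate reading.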

[4] = qHTS assay to test for compound auto fluorescence at 590 nm (red) in HEK293 cell free culture (AID 720683)
How it was run: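 Tox21 10K library compounds were pinned into cell-free DMEM with 10% FBS and fluorescence was read at excitation 540 nm. Activity is expressed as Rose Bengal sodium equivalency.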

[5] = qHTS assay to test for compound auto fluorescence at 590 nm (red) in HepG2 cell free culture (AID 720684)
How it was run: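 Ex 540 / Em 590 nm read of compound in cell-free MEM (10% FBS). Rose Bengal sodium reference.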

[6] = qHTS assay to test for compound auto fluorescence at 460 nm (blue) in HepG2 cell free culture (AID 720685)
How it was run: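 Cell-free plates of MEM plus 10% FBS received 23 nL compound or DMSO vehicle; blue-channel (405/460 nm) intensity scored against triamterene as reference fluorophore.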

[7] = qHTS assay to test for compound auto fluorescence at 535 nm (green) in HepG2 cell free culture (AID 720686)
[8] = qHTS assay to test for compound auto fluorescence at 460 nm (blue) in HepG2 cells (AID 720687)
How it was run: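 Cells (2,000/well in MEM with 10% FBS) attached overnight at 37 C, then were exposed to compound or DMSO for 1 hr at 37 C, 5% CO2. Fluorescence read at Ex/Em 405/460 nm, expressed as triamterene-equivalent signal.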

[9] = molecular target: Glucocorticoid receptor (Homo sapiens) (UniProt P04150); experiment: qHTS assay to identify small molecule agonists of the glucocorticoid receptor (GR) signaling pathway (AID 720691; active = well fitted activation curve with a large enough effect in the signal ratio in the repeat runs, not every such curve was filed as active; the % refers to the signal ratio)
How it was run: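 HeLa GR-bla reporter line; cells pre-incubated 4 h, compound in DMSO 18 h at 37 C; LiveBLAzer B/G FRET substrate 2 h RT; fluorescence intensity read-out.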

[10] = molecular target: Glucocorticoid receptor (Homo sapiens) (UniProt P04150); experiment: qHTS assay to identify small molecule antagonists of the glucocorticoid receptor (GR) signaling pathway (AID 720692; active = well fitted inhibition curve with a large enough effect in the signal ratio in the repeat runs, not every such curve was filed as active; the % refers to the signal ratio)
How it was run: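 Read-out: beta-lactamase FRET substrate fluorescence, 2 h at room temperature, in HeLa cells stably carrying a GRE-driven bla reporter. Compounds were co-incubated with 5 nM dexamethasone agonist (final) for 18 h at 37 C.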

[11] = qHTS assay to identify small molecule antagonists of the glucocorticoid receptor (GR) signaling pathway - cell viability counter screen (AID 720693); also: nearly all actives have a fitted effect of over 55% in size
[12] = qHTS assay for identifying genotoxic compounds that show differential cytotoxicity against isogenic chicken DT40 cell lines with known DNA damage response pathways - wild type cell line (AID 743012); also: nearly all actives have a fitted effect of over 60% in size
How it was run: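 CellTiter-Glo luminescence readout of viability in wild type DT40 cells after 40 h compound exposure at 37 C/5% CO2; 300 cells/well; reagent incubated 30 min at room temperature before reading.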

[13] = qHTS assay for identifying genotoxic compounds that show differential cytotoxicity against isogenic chicken DT40 cell lines with known DNA damage response pathways - Rev3 mutant cell line (AID 743014); also: nearly all actives have a fitted effect of over 55% in size; also: potency is read from the fitted curve at half-maximal effect
[14] = qHTS assay for identifying genotoxic compounds that show differential cytotoxicity against isogenic chicken DT40 cell lines with known DNA damage response pathways - Rad54/Ku70 mutant cell line (AID 743015); also: nearly all actives have a fitted effect of over 60% in size; also: potency is read from the fitted curve at half-maximal effect
[15] = qHTS assay to identify small molecule antagonists of the androgen receptor (AR) signaling pathway - cell viability counter screen (AID 743033; also: nearly all actives have a fitted effect of over 45% in size)
[16] = qHTS assay to identify small molecule antagonists of the androgen receptor (AR) signaling pathway using the MDA cell line - cell viability counter screen (AID 743041; also: nearly all actives have a fitted effect of over 45% in size)
How it was run: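 In this qHTS counter assay, fluorescence intensity after CellTiter-Fluor addition indicated viability of MDA-kb2 AR-luc cells given compounds and R1881 for 16 h at 37C.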

[17] = molecular target: Androgen receptor (Homo sapiens) (UniProt P10275); experiment: qHTS assay to identify small molecule antagonists of the androgen receptor (AR) signaling pathway (AID 743035; active = well fitted inhibition curve with a large enough effect in the signal ratio in the repeat runs, not every such curve was filed as active; the % refers to the signal ratio)
How it was run: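 AR-bla HEK293 reporter cells; 4 h settle at 37C/5% CO2; compound + R1881 agonist, 16 h at 37C; LiveBLAzer B/G FRET substrate 2 h RT; fluorescence intensity read. qHTS format.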

[18] = molecular target: Androgen receptor (Homo sapiens) (UniProt P10275); experiment: qHTS assay to identify small molecule agonists of the androgen receptor (AR) signaling pathway (AID 743036; active = well fitted activation curve with a large enough effect in the signal ratio in the repeat runs, with a control signal flat, not every such curve was filed as active; the % refers to the signal ratio)
How it was run: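 HEK293 cells stably carrying a UAS-driven beta-lactamase reporter (GeneBLAzer AR-UAS-bla-GripTite) were plated at 2,000 cells/well, rested 4 h at 37C, then exposed to compounds in DMSO for 16 h. LiveBLAzer B/G FRET substrate was added for 2 h at room temperature; fluorescence read.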

[19] = molecular target: Androgen receptor (Homo sapiens) (UniProt P10275); experiment: qHTS assay to identify small molecule agonists of the androgen receptor (AR) signaling pathway using the MDA cell line (AID 743040; also: nearly all actives have a fitted effect of over 20% in size); settings: MDA-kb2 AR-luc cells, MMTV luciferase, 16 h, stronger effect = higher value
How it was run: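 Cell-based luciferase reporter: MDA-kb2, MMTV promoter (AR + GR response elements). 16 h compound exposure at 37C; ONE-Glo, 30 min RT, luminescence.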

[20] = molecular target: Androgen receptor (Homo sapiens) (UniProt P10275); experiment: qHTS assay to identify small molecule antagonists of the androgen receptor (AR) signaling pathway using the MDA cell line (AID 743042; also: nearly all actives have a fitted effect of over 55% in size)
How it was run: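 MDA-kb2 cells (human breast carcinoma, stably carrying an MMTV-luciferase reporter responsive to AR and GR) were plated at 3,000 cells/well and preincubated 5 hr at 37C, then given compound plus R1881 agonist for 16 h. ONE-Glo luminescence was read.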
% is scaled to controls: 0 for no effect and ±100 for the full control effect.

Chain of Glucocorticoid receptor (Homo sapiens) (P04150 whole entry, looked up): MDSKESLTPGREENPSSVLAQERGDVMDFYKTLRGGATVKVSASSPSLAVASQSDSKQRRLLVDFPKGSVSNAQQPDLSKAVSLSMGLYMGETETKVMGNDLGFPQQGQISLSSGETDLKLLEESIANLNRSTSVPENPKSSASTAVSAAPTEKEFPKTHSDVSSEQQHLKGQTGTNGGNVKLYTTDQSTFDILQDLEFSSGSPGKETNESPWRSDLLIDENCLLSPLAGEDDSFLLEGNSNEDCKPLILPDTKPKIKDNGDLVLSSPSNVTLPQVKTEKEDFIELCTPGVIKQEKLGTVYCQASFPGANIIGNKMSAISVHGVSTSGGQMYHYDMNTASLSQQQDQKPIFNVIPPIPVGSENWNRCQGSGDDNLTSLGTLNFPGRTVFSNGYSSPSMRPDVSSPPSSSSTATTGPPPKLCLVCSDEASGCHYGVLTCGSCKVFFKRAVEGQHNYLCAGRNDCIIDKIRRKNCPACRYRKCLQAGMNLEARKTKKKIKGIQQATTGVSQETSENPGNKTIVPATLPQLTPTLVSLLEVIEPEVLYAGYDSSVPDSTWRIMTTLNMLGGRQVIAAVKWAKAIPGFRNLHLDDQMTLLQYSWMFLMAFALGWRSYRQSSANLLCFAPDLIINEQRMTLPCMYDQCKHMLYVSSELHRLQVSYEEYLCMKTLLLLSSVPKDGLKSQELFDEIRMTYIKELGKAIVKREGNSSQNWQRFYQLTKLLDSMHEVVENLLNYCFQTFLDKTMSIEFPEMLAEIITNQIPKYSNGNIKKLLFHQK
Chain of Androgen receptor (Homo sapiens) (P10275 whole entry, looked up): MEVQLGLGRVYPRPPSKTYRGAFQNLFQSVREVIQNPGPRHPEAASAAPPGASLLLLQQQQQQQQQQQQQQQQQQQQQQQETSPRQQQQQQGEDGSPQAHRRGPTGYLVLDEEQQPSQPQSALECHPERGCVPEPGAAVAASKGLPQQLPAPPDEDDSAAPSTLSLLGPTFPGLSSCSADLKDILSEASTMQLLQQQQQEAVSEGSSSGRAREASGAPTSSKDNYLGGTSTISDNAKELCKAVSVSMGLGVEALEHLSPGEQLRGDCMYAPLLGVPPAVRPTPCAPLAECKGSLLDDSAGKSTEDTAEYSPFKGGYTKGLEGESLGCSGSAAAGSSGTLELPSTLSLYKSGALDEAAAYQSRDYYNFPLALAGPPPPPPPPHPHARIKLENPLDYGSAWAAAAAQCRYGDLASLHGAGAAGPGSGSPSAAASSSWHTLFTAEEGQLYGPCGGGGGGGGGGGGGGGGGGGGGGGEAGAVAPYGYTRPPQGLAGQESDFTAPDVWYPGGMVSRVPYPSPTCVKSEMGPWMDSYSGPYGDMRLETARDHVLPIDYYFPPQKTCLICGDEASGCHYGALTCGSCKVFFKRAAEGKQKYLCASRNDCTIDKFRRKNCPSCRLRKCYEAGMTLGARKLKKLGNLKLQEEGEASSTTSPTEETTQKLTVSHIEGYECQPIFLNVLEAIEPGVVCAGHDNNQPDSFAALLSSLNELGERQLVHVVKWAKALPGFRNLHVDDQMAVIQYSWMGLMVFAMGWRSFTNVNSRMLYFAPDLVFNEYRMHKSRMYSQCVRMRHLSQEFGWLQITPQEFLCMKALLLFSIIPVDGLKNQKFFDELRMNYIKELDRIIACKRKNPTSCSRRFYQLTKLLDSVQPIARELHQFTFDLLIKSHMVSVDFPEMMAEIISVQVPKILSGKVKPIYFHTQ

CC(C)(C)NC[C@H](O)COc1nsnc1N1CCOCC1
inactive: outcome [1] | Potency [2] | outcome [3] | outcome [4] | outcome [5] | Potency [6] | outcome [7] | Potency [8] | outcome [9] | Potency [10] | Potency [11] | Potency [12] | Potency [13] | Potency [14] | Potency [15] | Potency [16]

CC(=O)OC[C@H]1O[C@@](COC(C)=O)(O[C@H]2O[C@H](COC(C)=O)[C@@H](OC(C)=O)[C@H](OC(C)=O)[C@H]2OC(C)=O)[C@@H](OC(C)=O)[C@@H]1OC(C)=O
inactive: outcome [1] | Potency [2] | outcome [3] | outcome [4] | outcome [5] | Potency [6] | outcome [7] | Potency [8] | outcome [9] | Potency [10] | Potency [11] | Potency [12] | Potency [13] | Potency [14] | Potency [15] | Potency [16]

C[Si](C)(C)N[Si](C)(C)C
inactive: outcome [1] | Potency [2] | outcome [3] | outcome [4] | outcome [5] | Potency [6] | outcome [7] | Potency [8] | outcome [9] | Potency [10] | Potency [11] | Potency [12] | Potency [13] | Potency [14] | Potency [15] | Potency [16]

CCCCC(=O)O
inactive: outcome [1] | Potency [2] | outcome [3] | outcome [4] | outcome [5] | Potency [6] | outcome [7] | Potency [8] | outcome [9] | Potency [10] | Potency [11] | Potency [12] | Potency [13] | Potency [14] | Potency [15] | Potency [16]

NC(N)=S
inactive: outcome [1] | Potency [2] | outcome [3] | outcome [4] | outcome [5] | Potency [6] | outcome [7] | Potency [8] | outcome [9] | Potency [10] | Potency [11] | Potency [12] | Potency [13] | Potency [14] | Potency [15] | Potency [16]

CC(=O)CC(=O)N(C)C
inactive: outcome [1] | Potency [2] | outcome [3] | outcome [4] | outcome [5] | Potency [6] | outcome [7] | Potency [8] | outcome [9] | Potency [10] | Potency [11] | Potency [12] | Potency [13] | Potency [14] | Potency [15] | Potency [16]

COc1ccc(N)c(OC)c1
inactive: outcome [1] | Potency [2] | outcome [3] | outcome [4] | outcome [5] | Potency [6] | outcome [7] | Potency [8] | outcome [9] | Potency [10] | Potency [11] | Potency [12] | Potency [13] | Potency [14] | Potency [15] | Potency [16]

CCCCCCCCCCCCCC(=O)O
inactive: outcome [1] | Potency [2] | outcome [3] | outcome [4] | outcome [5] | Potency [6] | outcome [7] | Potency [8] | outcome [9] | Potency [10] | Potency [11] | Potency [12] | Potency [13] | Potency [14] | Potency [15] | Potency [16]

Cc1ccncc1
inactive: outcome [1] | Potency [2] | outcome [3] | outcome [4] | outcome [5] | Potency [6] | outcome [7] | Potency [8] | outcome [9] | Potency [10] | Potency [11] | Potency [12] | Potency [13] | Potency [14] | Potency [15] | Potency [16]

CC(COCC(C)OC(=O)c1ccccc1)OC(=O)c1ccccc1 (stereo unspecified)
active: Potency [14] 61.1 µM
inactive: outcome [1] | Potency [2] | outcome [3] | outcome [4] | outcome [5] | Potency [6] | outcome [7] | Potency [8] | outcome [9] | Potency [10] | Potency [11] | Potency [13] | Potency [15] | Potency [16]

Cc1ccccc1Cl
inactive: outcome [1] | Potency [2] | outcome [3] | outcome [5] | Potency [6] | outcome [7] | Potency [8] | outcome [9] | Potency [10] | Potency [11] | Potency [12] | Potency [13] | Potency [14] | Potency [15] | Potency [17] | Potency [18] | activity change ([19]; at 70.3 µM (top of the series)) -0.0268% | activity change ([19]; at 95 µM (top of the series)) -0.806% | Potency [16] | Potency [20]

Cc1ccccc1C=O
inactive: outcome [1] | Potency [2] | outcome [3] | outcome [4] | outcome [5] | Potency [6] | outcome [7] | Potency [8] | outcome [9] | Potency [10] | Potency [11] | Potency [12] | Potency [13] | Potency [14] | Potency [15] | Potency [16]

OC[C@H]1O[C@@H](Oc2ccc(O)cc2)[C@H](O)[C@@H](O)[C@@H]1O
inactive and 30.6 µM (active): Potency [13]
inactive: outcome [1] | Potency [2] | outcome [3] | outcome [4] | outcome [5] | Potency [6] | outcome [7] | Potency [8] | Potency [11] | Potency [12] | Potency [14] | Potency [15] | Potency [16]

CN=C(NC#N)NCCSCc1nc[nH]c1C
inactive and 13.6 µM (active): Potency [14]
inactive and 54 µM (active): Potency [13]
inactive: outcome [1] | Potency [2] | outcome [3] | outcome [4] | outcome [5] | Potency [6] | outcome [7] | Potency [8] | Potency [11] | Potency [12] | Potency [15] | Potency [16]

CCCOC(=O)NCCCN(C)C
inactive: outcome [1] | Potency [2] | outcome [3] | outcome [4] | outcome [5] | Potency [6] | outcome [7] | Potency [8] | Potency [11] | Potency [12] | Potency [13] | Potency [14] | Potency [15] | Potency [16]

Cc1nnc(NS(=O)(=O)c2ccc(N)cc2)s1
inactive: outcome [1] | Potency [2] | outcome [3] | outcome [4] | outcome [5] | Potency [6] | outcome [7] | Potency [8] | Potency [11] | Potency [12] | Potency [13] | Potency [14] | Potency [15] | Potency [17] | Potency [18] | activity change ([19]; at 70.3 µM (top of the series)) 6.45% and 3.21% | Potency [16] | Potency [20]

Oc1ccc(Cc2ccccc2O)cc1
inactive: outcome [1] | Potency [2] | outcome [3] | outcome [4] | outcome [5] | Potency [6] | outcome [7] | Potency [8] | outcome [9] | Potency [10] | Potency [11] | Potency [12] | Potency [13] | Potency [14] | Potency [15] | Potency [16]

Reference: PubChem BioAssay (Tox21)
